# Laboratory results reported in publication PMC7862700, “An all-to-all approach to the identification of sequence-specific readers for epigenetic DNA modifications on cytosine”.
# Key:
# Test in all cases: DAPPL (digital affinity profiling via proximity ligation, sequencing); 10 mM Tris-HCl pH 7.5, 50 mM NaCl, 1 mM DTT, 4% glycerol, room temperature, 30 min; GST-TFs on glutathione beads, 16-mer random dsDNA library, 0.1% formaldehyde crosslink after washing; high values mean tight binding
# FEV = molecular target: T1, FEV (Homo sapiens, UniProt Q99581 1-238); settings: protein: recombinant; tags: N-terminal GST; dsDNA, one strand shown
# T1 sequence: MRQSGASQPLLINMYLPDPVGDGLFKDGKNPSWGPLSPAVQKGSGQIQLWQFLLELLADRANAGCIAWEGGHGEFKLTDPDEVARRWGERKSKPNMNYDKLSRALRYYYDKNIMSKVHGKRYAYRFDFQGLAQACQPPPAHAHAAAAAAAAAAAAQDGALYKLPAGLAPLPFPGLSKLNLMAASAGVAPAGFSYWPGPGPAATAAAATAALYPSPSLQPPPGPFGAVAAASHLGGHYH
# How it was run: (§1)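 Binding signal is defined as a hexamer's read frequency for one factor over its frequency for the tag-only sample. To obtain reads, GST-fused human transcription factors were expressed in yeast, captured on glutathione beads, barcoded with DNA and pooled with that sample. Pools met 200 nmole of a 16-mer random double-stranded DNA library in Tris/NaCl/DTT/glycerol buffer for 30 min at room temperature before washing, 0.1% formaldehyde crosslinking, proximity ligation (BsaI/T4 ligase, 1 h, 37 °C), PCR and Illumina NextSeq500 sequencing.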
# ETV5 = ETV5 (Homo sapiens, UniProt P41161 1-510); settings: protein: recombinant; tags: N-terminal GST; dsDNA, one strand shown
# How it was run: as §1
# HSF1 = HSF1 (Homo sapiens, UniProt Q00613 1-529); settings: protein: recombinant; tags: N-terminal GST; chain copies: 3; dsDNA, one strand shown
# How it was run: as §1
# SPIC = molecular target: T2, SPIC (Homo sapiens, UniProt Q8N5J4 1-248); settings: protein: recombinant; tags: N-terminal GST; dsDNA, one strand shown
# T2 sequence: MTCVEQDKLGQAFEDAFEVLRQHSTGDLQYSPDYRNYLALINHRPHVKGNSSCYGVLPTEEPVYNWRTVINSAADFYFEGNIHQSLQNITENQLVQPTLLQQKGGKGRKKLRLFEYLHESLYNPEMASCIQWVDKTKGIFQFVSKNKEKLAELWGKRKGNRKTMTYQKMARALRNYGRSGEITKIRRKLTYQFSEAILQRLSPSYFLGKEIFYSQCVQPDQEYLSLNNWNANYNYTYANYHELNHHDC
# How it was run: as §1
# ELF4 = ELF4 (Homo sapiens, UniProt Q99607 1-663); settings: protein: recombinant; tags: N-terminal GST; dsDNA, one strand shown
# How it was run: as §1
# ELK4 = molecular target: T3, ELK4 (Homo sapiens, UniProt P28324-2 1-405); settings: protein: recombinant; tags: N-terminal GST; dsDNA, one strand shown
# T3 sequence: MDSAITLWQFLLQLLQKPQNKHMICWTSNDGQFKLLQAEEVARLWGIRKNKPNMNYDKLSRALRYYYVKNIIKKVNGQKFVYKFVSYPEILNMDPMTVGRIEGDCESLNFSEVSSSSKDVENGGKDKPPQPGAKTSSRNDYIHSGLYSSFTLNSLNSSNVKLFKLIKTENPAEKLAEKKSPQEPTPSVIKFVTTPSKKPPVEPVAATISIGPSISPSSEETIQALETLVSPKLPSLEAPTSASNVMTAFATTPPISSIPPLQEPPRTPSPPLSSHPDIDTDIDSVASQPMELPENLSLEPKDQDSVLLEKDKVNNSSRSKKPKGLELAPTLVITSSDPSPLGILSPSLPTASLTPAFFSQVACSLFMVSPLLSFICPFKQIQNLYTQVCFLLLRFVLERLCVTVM
# How it was run: as §1
# ETV2 = molecular target: T4, ETV2 (Homo sapiens, UniProt O00321 1-342); settings: protein: recombinant; tags: N-terminal GST; dsDNA, one strand shown
# T4 sequence: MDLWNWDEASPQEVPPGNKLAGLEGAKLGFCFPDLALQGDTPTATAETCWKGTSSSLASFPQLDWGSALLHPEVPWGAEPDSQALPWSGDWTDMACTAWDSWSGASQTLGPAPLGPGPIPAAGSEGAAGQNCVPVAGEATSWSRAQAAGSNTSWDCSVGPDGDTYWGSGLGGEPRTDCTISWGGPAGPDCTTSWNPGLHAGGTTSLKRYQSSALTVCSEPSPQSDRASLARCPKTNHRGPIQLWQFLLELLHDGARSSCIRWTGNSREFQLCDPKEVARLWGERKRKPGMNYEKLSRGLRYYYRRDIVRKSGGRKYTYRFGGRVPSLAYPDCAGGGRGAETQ
# How it was run: as §1
# ELF3 = molecular target: T5, ELF3 (Homo sapiens, UniProt P78545 1-371); settings: protein: recombinant; tags: N-terminal GST; dsDNA, one strand shown
# T5 sequence: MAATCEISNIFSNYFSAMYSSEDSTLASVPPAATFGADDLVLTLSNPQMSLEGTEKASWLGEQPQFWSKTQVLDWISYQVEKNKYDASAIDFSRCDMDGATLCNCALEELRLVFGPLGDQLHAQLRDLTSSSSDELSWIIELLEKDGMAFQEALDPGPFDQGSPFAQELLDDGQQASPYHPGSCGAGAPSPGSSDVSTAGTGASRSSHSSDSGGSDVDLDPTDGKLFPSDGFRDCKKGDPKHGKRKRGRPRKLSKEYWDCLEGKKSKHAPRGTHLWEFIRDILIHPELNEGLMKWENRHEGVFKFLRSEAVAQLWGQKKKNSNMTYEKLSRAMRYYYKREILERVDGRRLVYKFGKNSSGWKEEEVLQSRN
# How it was run: as §1
# CRX = CRX (Homo sapiens, UniProt O43186 1-299); settings: protein: recombinant; tags: N-terminal GST; dsDNA, one strand shown
# How it was run: as §1
# ETV1 = ETV1 (Homo sapiens, UniProt P50549 1-477); settings: protein: recombinant; tags: N-terminal GST; dsDNA, one strand shown
# How it was run: as §1
# ERF = molecular target: T6, ERF (Homo sapiens, UniProt P50548 1-548); settings: protein: recombinant; tags: N-terminal GST; dsDNA, one strand shown
# T6 sequence: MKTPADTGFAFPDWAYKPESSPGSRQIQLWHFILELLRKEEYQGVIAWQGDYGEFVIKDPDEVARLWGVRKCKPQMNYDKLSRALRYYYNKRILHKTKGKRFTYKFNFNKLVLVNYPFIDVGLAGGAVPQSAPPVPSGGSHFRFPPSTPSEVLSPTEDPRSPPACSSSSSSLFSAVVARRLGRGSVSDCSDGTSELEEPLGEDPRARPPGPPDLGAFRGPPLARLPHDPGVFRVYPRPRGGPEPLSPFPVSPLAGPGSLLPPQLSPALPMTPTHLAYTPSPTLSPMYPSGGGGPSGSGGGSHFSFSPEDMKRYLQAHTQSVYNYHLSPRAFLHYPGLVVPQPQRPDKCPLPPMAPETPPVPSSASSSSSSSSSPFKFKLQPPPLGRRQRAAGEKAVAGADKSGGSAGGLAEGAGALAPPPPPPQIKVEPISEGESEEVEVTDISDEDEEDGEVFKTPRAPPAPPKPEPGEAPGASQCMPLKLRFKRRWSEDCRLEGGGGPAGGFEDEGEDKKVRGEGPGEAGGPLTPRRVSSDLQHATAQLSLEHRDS
# How it was run: as §1
# ETV3L = molecular target: T7, ETV3L (Homo sapiens, UniProt Q6ZN32 1-361); settings: protein: recombinant; tags: N-terminal GST; dsDNA, one strand shown
# T7 sequence: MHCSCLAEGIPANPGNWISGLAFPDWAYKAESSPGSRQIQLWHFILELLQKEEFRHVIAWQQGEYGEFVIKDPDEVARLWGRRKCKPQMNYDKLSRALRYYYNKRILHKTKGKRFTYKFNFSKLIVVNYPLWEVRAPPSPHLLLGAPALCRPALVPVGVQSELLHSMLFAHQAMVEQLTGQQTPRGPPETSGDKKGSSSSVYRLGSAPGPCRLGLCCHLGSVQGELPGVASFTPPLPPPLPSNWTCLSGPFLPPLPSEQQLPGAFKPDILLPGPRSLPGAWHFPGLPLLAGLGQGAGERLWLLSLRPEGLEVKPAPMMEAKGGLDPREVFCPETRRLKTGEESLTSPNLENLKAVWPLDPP
# How it was run: as §1
# ETS2 = molecular target: T8, ETS2 (Homo sapiens, UniProt P15036 1-469); settings: protein: recombinant; tags: N-terminal GST; dsDNA, one strand shown
# T8 sequence: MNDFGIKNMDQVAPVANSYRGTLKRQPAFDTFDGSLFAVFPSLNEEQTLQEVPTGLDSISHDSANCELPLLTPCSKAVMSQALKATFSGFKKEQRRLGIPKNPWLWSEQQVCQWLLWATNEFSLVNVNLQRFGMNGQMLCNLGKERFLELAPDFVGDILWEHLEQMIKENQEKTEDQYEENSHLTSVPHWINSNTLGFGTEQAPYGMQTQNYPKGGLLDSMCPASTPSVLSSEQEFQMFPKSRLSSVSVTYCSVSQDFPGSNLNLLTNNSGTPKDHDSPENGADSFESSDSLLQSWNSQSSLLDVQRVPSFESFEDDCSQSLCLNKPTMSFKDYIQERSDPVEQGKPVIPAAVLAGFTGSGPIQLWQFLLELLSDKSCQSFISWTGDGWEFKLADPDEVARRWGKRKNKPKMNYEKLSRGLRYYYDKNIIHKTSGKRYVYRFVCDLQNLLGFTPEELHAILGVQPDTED
# How it was run: as §1
# SPDEF = molecular target: T9, SPDEF (Homo sapiens, UniProt O95238 1-335); settings: protein: recombinant; tags: N-terminal GST; dsDNA, one strand shown
# T9 sequence: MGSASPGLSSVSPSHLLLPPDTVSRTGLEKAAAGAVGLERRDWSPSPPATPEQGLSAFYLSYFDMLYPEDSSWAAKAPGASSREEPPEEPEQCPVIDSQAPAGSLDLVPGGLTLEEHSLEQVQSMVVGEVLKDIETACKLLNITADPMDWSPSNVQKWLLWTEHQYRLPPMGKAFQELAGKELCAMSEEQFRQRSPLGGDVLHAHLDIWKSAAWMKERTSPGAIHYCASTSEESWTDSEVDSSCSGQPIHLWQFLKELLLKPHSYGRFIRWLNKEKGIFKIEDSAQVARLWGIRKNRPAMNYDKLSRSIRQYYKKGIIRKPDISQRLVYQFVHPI
# How it was run: as §1
# ETV7 = molecular target: T10, ETV7 (Homo sapiens, UniProt Q9Y603 1-341); settings: protein: recombinant; tags: N-terminal GST; dsDNA, one strand shown
# T10 sequence: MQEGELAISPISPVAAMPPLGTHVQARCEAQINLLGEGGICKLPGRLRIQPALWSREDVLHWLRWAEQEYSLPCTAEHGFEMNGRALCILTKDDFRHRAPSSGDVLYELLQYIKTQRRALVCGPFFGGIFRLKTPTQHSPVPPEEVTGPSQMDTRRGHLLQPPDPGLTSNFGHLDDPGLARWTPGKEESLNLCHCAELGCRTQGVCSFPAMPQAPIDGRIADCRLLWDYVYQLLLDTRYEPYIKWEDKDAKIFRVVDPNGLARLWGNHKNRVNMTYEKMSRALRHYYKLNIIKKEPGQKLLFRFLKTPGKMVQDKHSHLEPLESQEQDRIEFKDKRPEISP
# How it was run: as §1
# ELF5 = molecular target: T11, ELF5 (Homo sapiens, UniProt Q9UKW6-2 1-255); settings: protein: recombinant; tags: N-terminal GST; dsDNA, one strand shown
# T11 sequence: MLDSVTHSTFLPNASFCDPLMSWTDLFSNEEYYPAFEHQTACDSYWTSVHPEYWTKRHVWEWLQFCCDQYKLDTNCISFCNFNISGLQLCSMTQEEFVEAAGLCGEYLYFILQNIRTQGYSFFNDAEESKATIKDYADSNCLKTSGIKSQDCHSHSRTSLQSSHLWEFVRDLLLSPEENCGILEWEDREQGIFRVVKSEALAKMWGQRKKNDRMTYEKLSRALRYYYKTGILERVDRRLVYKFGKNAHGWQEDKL
# How it was run: as §1
# ETV3 = molecular target: T12, ETV3 (Homo sapiens, UniProt P41162-2 1-143); settings: protein: recombinant; tags: N-terminal GST; dsDNA, one strand shown
# T12 sequence: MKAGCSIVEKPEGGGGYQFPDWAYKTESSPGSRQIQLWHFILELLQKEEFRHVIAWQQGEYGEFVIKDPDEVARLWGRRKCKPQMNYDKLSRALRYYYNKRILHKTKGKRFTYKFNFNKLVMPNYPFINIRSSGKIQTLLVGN
# How it was run: as §1
# ETV6 = ETV6 (Homo sapiens, UniProt P41212 1-452); settings: protein: recombinant; tags: N-terminal GST; dsDNA, one strand shown
# How it was run: as §1
# Sequence of HSF1 (Q00613 whole entry): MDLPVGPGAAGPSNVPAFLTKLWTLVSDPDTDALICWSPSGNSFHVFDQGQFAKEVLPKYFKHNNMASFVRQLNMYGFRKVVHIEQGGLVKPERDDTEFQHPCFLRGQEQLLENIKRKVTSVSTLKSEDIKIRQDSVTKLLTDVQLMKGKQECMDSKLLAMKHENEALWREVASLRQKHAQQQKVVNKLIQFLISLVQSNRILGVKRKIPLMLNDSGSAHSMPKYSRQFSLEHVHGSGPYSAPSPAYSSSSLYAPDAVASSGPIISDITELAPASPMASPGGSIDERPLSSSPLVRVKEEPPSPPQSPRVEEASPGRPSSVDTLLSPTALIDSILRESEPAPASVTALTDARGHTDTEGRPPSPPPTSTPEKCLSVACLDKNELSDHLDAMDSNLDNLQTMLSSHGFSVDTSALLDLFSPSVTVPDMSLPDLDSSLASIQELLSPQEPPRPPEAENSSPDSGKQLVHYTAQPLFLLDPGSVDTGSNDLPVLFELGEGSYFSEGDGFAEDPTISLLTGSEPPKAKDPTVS
# Sequence of ELF4 (Q99607 whole entry): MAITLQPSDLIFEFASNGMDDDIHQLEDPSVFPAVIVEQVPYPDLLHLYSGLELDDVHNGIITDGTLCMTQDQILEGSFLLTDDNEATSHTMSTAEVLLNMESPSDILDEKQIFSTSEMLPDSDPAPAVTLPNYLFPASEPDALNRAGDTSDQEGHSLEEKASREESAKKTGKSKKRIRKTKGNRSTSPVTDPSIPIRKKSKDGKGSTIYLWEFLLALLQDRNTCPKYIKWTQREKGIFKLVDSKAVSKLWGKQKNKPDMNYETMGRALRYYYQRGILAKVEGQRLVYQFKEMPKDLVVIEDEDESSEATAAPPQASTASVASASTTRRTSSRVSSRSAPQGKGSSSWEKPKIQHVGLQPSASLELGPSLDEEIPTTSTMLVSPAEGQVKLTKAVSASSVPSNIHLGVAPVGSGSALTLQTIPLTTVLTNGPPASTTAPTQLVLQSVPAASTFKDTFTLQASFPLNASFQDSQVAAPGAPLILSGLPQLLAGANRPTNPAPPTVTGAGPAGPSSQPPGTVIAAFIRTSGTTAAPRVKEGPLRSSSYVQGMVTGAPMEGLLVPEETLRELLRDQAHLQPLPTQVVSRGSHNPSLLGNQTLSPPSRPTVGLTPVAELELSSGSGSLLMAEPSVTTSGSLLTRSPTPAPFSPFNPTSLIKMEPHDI
# Sequence of CRX (O43186 whole entry): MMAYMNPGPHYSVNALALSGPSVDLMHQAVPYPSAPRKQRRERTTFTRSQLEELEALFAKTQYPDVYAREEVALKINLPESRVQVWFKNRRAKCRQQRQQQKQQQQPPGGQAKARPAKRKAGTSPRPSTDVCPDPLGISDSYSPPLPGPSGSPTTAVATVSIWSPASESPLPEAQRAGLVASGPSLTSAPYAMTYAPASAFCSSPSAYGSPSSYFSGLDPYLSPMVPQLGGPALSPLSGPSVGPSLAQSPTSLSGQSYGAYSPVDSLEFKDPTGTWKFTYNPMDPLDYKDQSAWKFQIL
# Sequence of ETV6 (P41212 whole entry): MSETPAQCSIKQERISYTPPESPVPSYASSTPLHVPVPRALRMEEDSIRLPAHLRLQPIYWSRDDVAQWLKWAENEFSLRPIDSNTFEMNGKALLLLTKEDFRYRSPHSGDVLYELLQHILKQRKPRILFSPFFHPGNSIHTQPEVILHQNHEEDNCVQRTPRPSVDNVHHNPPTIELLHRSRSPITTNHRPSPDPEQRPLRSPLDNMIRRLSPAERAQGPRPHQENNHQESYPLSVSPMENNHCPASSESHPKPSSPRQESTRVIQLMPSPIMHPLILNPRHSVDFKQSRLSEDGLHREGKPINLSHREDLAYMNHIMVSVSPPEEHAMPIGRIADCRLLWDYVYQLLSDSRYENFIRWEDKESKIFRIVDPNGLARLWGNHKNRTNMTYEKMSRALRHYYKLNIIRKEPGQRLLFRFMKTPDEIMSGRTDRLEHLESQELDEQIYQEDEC
# Sequence of ETV5 (P41161 whole entry): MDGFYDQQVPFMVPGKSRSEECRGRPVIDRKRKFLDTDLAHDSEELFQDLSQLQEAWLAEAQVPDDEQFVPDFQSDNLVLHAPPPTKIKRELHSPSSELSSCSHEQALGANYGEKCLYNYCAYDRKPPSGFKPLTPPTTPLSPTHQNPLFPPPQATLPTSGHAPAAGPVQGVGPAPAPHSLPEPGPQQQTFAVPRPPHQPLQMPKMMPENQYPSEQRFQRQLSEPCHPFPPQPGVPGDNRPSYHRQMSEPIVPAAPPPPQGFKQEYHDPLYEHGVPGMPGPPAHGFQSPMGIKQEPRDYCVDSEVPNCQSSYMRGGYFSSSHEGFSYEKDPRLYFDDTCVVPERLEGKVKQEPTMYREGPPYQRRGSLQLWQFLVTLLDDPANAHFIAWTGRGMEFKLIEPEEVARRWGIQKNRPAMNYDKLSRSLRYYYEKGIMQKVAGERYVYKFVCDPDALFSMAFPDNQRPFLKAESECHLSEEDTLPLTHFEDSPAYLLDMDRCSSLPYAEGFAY
# Sequence of ETV1 (P50549 whole entry): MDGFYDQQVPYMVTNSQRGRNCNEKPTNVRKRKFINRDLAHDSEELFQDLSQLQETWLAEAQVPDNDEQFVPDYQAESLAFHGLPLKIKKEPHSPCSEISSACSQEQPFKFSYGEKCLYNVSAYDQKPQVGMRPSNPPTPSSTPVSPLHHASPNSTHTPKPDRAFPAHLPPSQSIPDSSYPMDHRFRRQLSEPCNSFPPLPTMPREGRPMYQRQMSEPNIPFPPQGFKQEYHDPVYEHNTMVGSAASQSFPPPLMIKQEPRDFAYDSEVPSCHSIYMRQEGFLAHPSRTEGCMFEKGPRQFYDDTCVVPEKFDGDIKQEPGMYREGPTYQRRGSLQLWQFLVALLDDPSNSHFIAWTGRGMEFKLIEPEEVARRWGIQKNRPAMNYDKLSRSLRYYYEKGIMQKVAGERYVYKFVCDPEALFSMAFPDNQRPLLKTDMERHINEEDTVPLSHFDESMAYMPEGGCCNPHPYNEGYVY
sequence,measurement,setting,value
TTAGTA,binding signal,FEV,"1.05 fold enrichment (6-mer frequency, TF over GST control)"
same,binding signal,ETV5,"1.15 fold enrichment (6-mer frequency, TF over GST control)"
same,binding signal,HSF1,"1.68 fold enrichment (6-mer frequency, TF over GST control)"
same,binding signal,SPIC,"1.16 fold enrichment (6-mer frequency, TF over GST control)"
same,binding signal,ELF4,"1.1 fold enrichment (6-mer frequency, TF over GST control)"
same,binding signal,ELK4,"1.12 fold enrichment (6-mer frequency, TF over GST control)"
same,binding signal,ETV2,"1.22 fold enrichment (6-mer frequency, TF over GST control)"
same,binding signal,ELF3,"1.15 fold enrichment (6-mer frequency, TF over GST control)"
same,binding signal,CRX,"2.39 fold enrichment (6-mer frequency, TF over GST control)"
same,binding signal,ETV1,"1.11 fold enrichment (6-mer frequency, TF over GST control)"
same,binding signal,ERF,"1.17 fold enrichment (6-mer frequency, TF over GST control)"
same,binding signal,ETV3L,"1.07 fold enrichment (6-mer frequency, TF over GST control)"
same,binding signal,ETS2,"1.09 fold enrichment (6-mer frequency, TF over GST control)"
same,binding signal,SPDEF,"1.12 fold enrichment (6-mer frequency, TF over GST control)"
same,binding signal,ETV7,"1.14 fold enrichment (6-mer frequency, TF over GST control)"
same,binding signal,ELF5,"1.07 fold enrichment (6-mer frequency, TF over GST control)"
same,binding signal,ETV3,"1.27 fold enrichment (6-mer frequency, TF over GST control)"
same,binding signal,ETV6,"1.12 fold enrichment (6-mer frequency, TF over GST control)"
